{"source": "PubChem BioAssay (NCATS)", "note": "Records with an inconclusive call do not appear. A call without a number means that no potency is given here. Active and inactive are the calls of the source. The call rests on the fitted dose curve; in most records, active means well fitted inhibition curve with a large enough effect; inconclusive means small, poorly fitted or top-dose-only effect; inactive means flat fitted curve, though single readings scatter. Potency means the concentration at half of the fitted maximal effect.", "data": [{"tested_on": "CP262", "assay": "qHTS profiling for inhibitors of Plasmodium falciparum proliferation (AID 504749); further: nearly all actives have a fitted effect of over 60% in size", "conditions": "P. falciparum in erythrocytes, SYBR Green DNA, 72 h; series mostly up to 28.7 µM", "summary_of_the_method": "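Fluorescence of SYBR Green-bound parasite DNA, read at 485/535 nm, served as the growth measure. Infected erythrocytes were cultured with compound 72 h; artemisinin (0.29 uM) and DMSO wells defined the normalization range.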", "values": [{"smiles": "NC(=O)c1ncn(C2OC(CO)C(O)C2O)c1N", "note": "(stereo not given)", "Potency": "inactive"}, {"smiles": "C[C@H]1[C@@H](OC(=O)CCC(=O)O)OC2OC3(C)CC[C@H]4[C@H](C)CC[C@@H]1[C@@]24OO3", "note": "(stereo not given in full)", "Potency": "5.4 nM (active)"}, {"smiles": "CC1(Cn2ccnn2)[C@H](C(=O)O)N2C(=O)C[C@H]2S1(=O)=O", "note": "(stereo not given in full)", "Potency": "inactive"}, {"smiles": "CN(C)CC/C=C1\\c2ccccc2COc2ccc(CC(=O)O)cc21", "Potency": "inactive"}, {"smiles": "CCCC(=O)O[C@]1(C(=O)COC(C)=O)CC[C@H]2C3C[C@H](F)C4=CC(=O)C=CC4(C)[C@@]3(F)[C@@H](O)CC21C", "note": "(stereo not given in full)", "Potency": "inactive"}, {"smiles": "OCCN1CC(O)C(O)C(O)C1CO", "note": "(stereo not given)", "Potency": "inactive"}, {"smiles": "COc1cc2c(cc1O)CCN[C@@]21CS[C@H]2c3c(OC(C)=O)c(C)c4c(c3C(COC1=O)N1C2C2c3c(cc(C)c(OC)c3O)CC([C@@H]1O)N2C)OCO4", "note": "(stereo not given in full)", "Potency": "0.5 nM (active)"}, {"smiles": "CC(CCC(=O)O)C1CCC2C3C(=O)C[C@@H]4CC(=O)CC[C@@]4(C)C3CC(=O)[C@]12C", "note": "(stereo not given in full)", "Potency": "inactive"}, {"smiles": "C[n+]1c2cc(N)ccc2cc2ccc(N)cc21", "Potency": "1350 nM (active)"}, {"smiles": "O=C(OC[C@@H]1O[C@@](O)(COC(=O)c2cccnc2)[C@H](OC(=O)c2cccnc2)[C@H]1OC(=O)c1cccnc1)c1cccnc1", "Potency": "inactive"}, {"smiles": "O=[N+]([O-])O[C@H]1CO[C@H]2[C@@H]1OC[C@H]2O", "Potency": "inactive"}, {"smiles": "COc1cccc(OC)c1C(=O)NC1C(=O)N2C1SC(C)(C)C2C(=O)O", "note": "(stereo not given)", "Potency": "inactive"}, {"smiles": "NC[C@@H]1O[C@H](OC2[C@@H](CO)O[C@@H](OC3[C@H](O)[C@H](N)C[C@H](N)[C@H]3OC3O[C@H](CO)[C@@H](O)[C@H](O)[C@@H]3N)[C@H]2O)C(N)[C@H](O)[C@@H]1O", "note": "(stereo not given in full)", "Potency": "inactive"}, {"smiles": "Cc1ccc(S(=O)(=O)NC(=O)NC(C)Cc2ccccc2)cc1", "note": "(stereo not given)", "Potency": "inactive"}, {"smiles": "OCCOC[C@H]1O[C@H](OCCO)[C@H](OCCO)[C@@H](OCCO)[C@@H]1OCCO", "note": "(tested in a mixture with another compound)", "Potency": "inactive"}, {"smiles": "C[S+](C)CC[C@H](N)C(=O)O", "Potency": "inactive"}, {"smiles": "CC[C@@H]1/C=C(\\C)C[C@H](C)C[C@H](OC)[C@H]2O[C@@](O)(C(=O)C(=O)N3CCCC[C@H]3C(=O)O[C@H](/C(C)=C/[C@@H]3CC[C@H](Cl)[C@H](OC)C3)[C@H](C)[C@@H](O)CC1=O)[C@H](C)C[C@@H]2OC", "Potency": "inactive"}, {"smiles": "NC(=O)C1CC2(NC(=O)NC2=O)c2cc(F)ccc2O1", "note": "(stereo not given)", "Potency": "inactive"}, {"smiles": "CN1[C@@H]2CC[C@@H]1CC(OC(=O)[C@H](CO)c1ccccc1)C2", "note": "(stereo not given in full)", "Potency": "inactive"}, {"smiles": "CC[C@@]1(O)C[C@H](O[C@H]2C[C@@H](N(C)C)[C@@H](O[C@H]3C[C@@H](O)[C@@H](O[C@H]4CCC(=O)[C@@H](C)O4)[C@@H](C)O3)[C@@H](C)O2)c2c(cc3c(c2O)C(=O)c2c(O)cccc2C3=O)[C@H]1C(=O)OC", "Potency": "757 nM (active)"}, {"smiles": "CCCCCCCCCCCC(=O)OCC(O)C1OCC(O)C1O", "note": "(stereo not given)", "Potency": "inactive"}, {"smiles": "C/C1=C2/[N-]C(C(CC(N)=O)[C@@]2(C)CCC(=O)NCC(C)OP(=O)([O-])O[C@H]2[C@@H](O)[C@@H](n3cnc4cc(C)c(C)cc43)O[C@@H]2CO)[C@]2(C)N=C(/C(C)=C3N=C(/C=C4N=C1C(CCC(N)=O)C\\4(C)C)[C@@H](CCC(N)=O)[C@]\\3(C)CC(N)=O)[C@@H](CCC(N)=O)[C@]2(C)CC(N)=O.CC(=O)O.[Co]", "note": "(stereo not given in full)", "Potency": "inactive"}, {"smiles": "CC1(C)OC[C@@H]2O[C@@]3(C(=O)O)OC(C)(C)O[C@@H]3[C@@H]2O1", "Potency": "inactive"}, {"smiles": "Cc1ccccc1N1C(=O)c2cc(N)ccc2N/C1=C\\F", "Potency": "inactive"}, {"smiles": "CCC(C(=O)O)C1OC(C(C)C(O)C(C)C(=O)C(CC)C2OC3(C=CC(O)C4(CCC(C)(C5CCC(O)(CC)C(C)O5)O4)O3)C(C)CC2C)C(C)CC1C", "note": "(stereo not given)", "Potency": "536 nM (active)"}, {"smiles": "O=C1C(I)=CC(=C(c2cc(I)c(O)c(I)c2)c2ccccc2C(=O)O)C=C1I", "Potency": "inactive"}, {"smiles": "NC(=O)NC(CCC(=O)O)C(=O)O", "note": "(stereo not given)", "Potency": "inactive"}, {"smiles": "COC1CC2CCC(C)[C@](O)(O2)C(=O)C(=O)N2CCCCC2C(=O)OC(C(C)CC2CCC(O)C(OC)C2)CC(=O)C(C)/C=C(/C)C(O)C(OC)C(=O)C(C)CC(C)C=CC=C/C=C\\1C", "note": "(stereo not given in full)", "Potency": "inactive"}, {"smiles": "CC(=O)OCC(=O)[C@@]1(O)CCC2C3C[C@H](C)C4=CC(=O)C=CC4(C)C3C(O)CC21C", "note": "(stereo not given in full)", "Potency": "inactive"}, {"smiles": "CN[C@H](C)CCC=C(C)C", "Potency": "1070 nM (active)"}, {"smiles": "CC1(C)C2CC[C@]1(C)[C@@H](O)C2", "Potency": "inactive"}, {"smiles": "OCC1O[C@H](Oc2ccc(O)cc2)C(O)C(O)C1O", "note": "(stereo not given in full)", "Potency": "inactive"}, {"smiles": "Nc1nc(F)nc2c1ncn2[C@@H]1O[C@H](CO)[C@@H](O)[C@H]1O", "Potency": "inactive"}, {"smiles": "CC1OC(OC2CCC3(C)C(CCC4C3CC(O)C3(C)C(C5=CC(=O)OC5)CCC43O)C2)CC(O)C1OC1CC(O)C(OC2CC(O)C(OC3OC(CO)C(O)C(O)C3O)C(C)O2)C(C)O1", "note": "(stereo not given)", "Potency": "inactive"}, {"smiles": "CC1OC(OCC2OC(Oc3c(-c4ccc(OCCO)c(OCCO)c4)oc4cc(OCCO)cc(O)c4c3=O)C(O)C(O)C2O)[C@@H](O)C(O)C1O", "note": "(stereo not given in full)", "Potency": "inactive"}]}]}
